Assay results taken from publication PMC7862700, “An all-to-all approach to the identification of sequence-specific readers for epigenetic DNA modifications on cytosine”.

Tests used:
Assay in all cases: DAPPL (digital affinity profiling via proximity ligation, sequencing); 10 mM Tris-HCl pH 7.5, 50 mM NaCl, 1 mM DTT, 4% glycerol, room temperature, 30 min; GST-TFs on glutathione beads, 16-mer random dsDNA library, 0.1% formaldehyde crosslink after washing; high values mean tight binding
Conditions in all cases: protein: recombinant; tags: N-terminal GST; dsDNA, one strand shown
[1] = biological target: T1, ERF (Homo sapiens, UniProt P50548 1-548)
T1 sequence: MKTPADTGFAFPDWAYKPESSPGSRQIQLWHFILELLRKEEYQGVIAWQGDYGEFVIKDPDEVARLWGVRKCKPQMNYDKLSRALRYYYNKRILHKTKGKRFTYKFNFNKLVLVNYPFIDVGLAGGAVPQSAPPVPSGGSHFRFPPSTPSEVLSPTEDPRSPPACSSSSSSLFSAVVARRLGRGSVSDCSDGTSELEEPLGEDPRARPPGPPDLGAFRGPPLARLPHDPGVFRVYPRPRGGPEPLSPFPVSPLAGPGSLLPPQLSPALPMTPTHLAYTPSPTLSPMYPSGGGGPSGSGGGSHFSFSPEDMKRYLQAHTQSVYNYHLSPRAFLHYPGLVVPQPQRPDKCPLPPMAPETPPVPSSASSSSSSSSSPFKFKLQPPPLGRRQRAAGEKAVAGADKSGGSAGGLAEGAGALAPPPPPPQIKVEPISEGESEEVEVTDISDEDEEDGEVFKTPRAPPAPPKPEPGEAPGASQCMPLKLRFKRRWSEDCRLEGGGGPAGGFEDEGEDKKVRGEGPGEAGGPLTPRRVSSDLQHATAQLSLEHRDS
Summary of the method: (§1)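 GST fusions of human transcription factors were expressed in yeast and captured with glutathione beads. Once given DNA barcodes and pooled alongside a tag-only sample, they were incubated for 30 min at room temperature with 200 nmole of a random double-stranded 16-mer DNA library in Tris/NaCl/DTT/glycerol buffer, then washed, crosslinked (0.1% formaldehyde), proximity-ligated, PCR-amplified and sequenced on an Illumina NextSeq500. The binding signal of each hexamer is its read frequency for a factor divided by its frequency for the tag-only sample.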

[2] = biological target: T2, ETV3L (Homo sapiens, UniProt Q6ZN32 1-361)
T2 sequence: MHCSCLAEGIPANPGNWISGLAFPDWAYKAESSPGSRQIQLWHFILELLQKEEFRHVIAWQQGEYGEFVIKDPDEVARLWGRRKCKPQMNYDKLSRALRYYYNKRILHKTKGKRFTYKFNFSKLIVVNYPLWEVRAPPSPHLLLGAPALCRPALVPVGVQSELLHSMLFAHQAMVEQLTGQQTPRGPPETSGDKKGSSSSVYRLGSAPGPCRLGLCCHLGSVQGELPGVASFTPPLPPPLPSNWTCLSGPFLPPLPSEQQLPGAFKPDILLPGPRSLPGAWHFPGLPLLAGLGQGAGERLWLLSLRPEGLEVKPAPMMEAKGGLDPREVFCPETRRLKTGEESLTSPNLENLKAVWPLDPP
Summary of the method: as §1

[3] = biological target: T3, ETS2 (Homo sapiens, UniProt P15036 1-469)
T3 sequence: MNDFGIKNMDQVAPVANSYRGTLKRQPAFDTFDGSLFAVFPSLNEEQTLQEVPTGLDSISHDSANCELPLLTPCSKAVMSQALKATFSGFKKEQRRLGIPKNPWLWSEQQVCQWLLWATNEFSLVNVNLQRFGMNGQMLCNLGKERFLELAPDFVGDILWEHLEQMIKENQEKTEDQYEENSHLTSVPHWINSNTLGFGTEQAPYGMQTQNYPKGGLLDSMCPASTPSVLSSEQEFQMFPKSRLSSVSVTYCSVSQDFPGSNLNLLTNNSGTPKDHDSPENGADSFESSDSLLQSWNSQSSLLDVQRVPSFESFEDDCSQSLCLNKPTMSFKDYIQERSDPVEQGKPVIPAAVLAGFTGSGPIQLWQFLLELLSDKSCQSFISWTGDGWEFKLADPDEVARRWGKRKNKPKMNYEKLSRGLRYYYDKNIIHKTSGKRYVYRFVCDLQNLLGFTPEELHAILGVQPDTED
Summary of the method: as §1

[4] = biological target: T4, SPDEF (Homo sapiens, UniProt O95238 1-335)
T4 sequence: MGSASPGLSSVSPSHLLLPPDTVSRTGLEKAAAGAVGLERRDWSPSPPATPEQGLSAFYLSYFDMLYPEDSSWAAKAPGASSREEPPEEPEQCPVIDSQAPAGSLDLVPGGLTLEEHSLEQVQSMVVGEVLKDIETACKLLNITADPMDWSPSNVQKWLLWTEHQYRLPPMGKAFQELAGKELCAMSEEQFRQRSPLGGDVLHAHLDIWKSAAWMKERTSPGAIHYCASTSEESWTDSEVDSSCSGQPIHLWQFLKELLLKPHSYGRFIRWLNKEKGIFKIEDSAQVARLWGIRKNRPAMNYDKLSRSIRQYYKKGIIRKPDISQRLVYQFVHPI
Summary of the method: as §1

[5] = biological target: T5, ETV7 (Homo sapiens, UniProt Q9Y603 1-341)
T5 sequence: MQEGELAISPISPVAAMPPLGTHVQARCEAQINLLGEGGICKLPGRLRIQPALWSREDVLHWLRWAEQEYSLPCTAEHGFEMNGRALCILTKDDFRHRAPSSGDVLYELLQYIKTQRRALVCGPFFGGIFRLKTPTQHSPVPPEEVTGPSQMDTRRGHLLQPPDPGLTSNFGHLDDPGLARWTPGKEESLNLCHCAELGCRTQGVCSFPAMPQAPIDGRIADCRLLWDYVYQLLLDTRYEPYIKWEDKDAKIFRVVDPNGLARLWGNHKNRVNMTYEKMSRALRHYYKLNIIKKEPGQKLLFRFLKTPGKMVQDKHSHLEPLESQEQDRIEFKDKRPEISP
Summary of the method: as §1

[6] = biological target: T6, ELF5 (Homo sapiens, UniProt Q9UKW6-2 1-255)
T6 sequence: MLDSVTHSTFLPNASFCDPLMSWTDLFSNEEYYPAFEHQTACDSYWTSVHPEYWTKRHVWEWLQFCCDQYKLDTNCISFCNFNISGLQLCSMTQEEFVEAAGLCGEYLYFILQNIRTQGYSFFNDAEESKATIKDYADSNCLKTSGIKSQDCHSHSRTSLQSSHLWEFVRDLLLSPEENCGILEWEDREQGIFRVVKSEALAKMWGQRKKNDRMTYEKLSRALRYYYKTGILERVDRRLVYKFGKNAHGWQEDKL
Summary of the method: as §1

[7] = biological target: T7, ETV3 (Homo sapiens, UniProt P41162-2 1-143)
T7 sequence: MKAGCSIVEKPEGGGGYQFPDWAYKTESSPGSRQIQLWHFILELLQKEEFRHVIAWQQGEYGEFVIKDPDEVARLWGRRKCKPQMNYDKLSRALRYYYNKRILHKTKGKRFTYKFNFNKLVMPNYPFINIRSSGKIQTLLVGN
Summary of the method: as §1

[8] = biological target: ETV6 (Homo sapiens, UniProt P41212 1-452)
Summary of the method: as §1

Sequence of ETV6 (P41212 whole entry): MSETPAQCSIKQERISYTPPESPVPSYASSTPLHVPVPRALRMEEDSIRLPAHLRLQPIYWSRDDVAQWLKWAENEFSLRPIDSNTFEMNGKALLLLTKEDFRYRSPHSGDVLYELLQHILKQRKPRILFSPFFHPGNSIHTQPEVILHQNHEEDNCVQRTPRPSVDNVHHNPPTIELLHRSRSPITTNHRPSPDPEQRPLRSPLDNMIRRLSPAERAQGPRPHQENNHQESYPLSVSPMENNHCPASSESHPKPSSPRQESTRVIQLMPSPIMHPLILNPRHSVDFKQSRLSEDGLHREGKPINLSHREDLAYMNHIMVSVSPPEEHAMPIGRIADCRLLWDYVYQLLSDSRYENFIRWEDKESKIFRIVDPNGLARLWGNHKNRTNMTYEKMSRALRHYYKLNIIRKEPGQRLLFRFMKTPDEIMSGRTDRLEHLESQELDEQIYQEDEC

Row | Sequence | binding signal [1] | binding signal [2] | binding signal [3] | binding signal [4] | binding signal [5] | binding signal [6] | binding signal [7] | binding signal [8]
1 | TTCTAT | 1.46 fold enrichment (6-mer frequency, TF over GST control) | 1.35 fold enrichment (6-mer frequency, TF over GST control) | 1.38 fold enrichment (6-mer frequency, TF over GST control) | 1.35 fold enrichment (6-mer frequency, TF over GST control) | 1.33 fold enrichment (6-mer frequency, TF over GST control) | 1.3 fold enrichment (6-mer frequency, TF over GST control) | 1.33 fold enrichment (6-mer frequency, TF over GST control) | 1.28 fold enrichment (6-mer frequency, TF over GST control)
2 | TACAGA | 1.13 fold enrichment (6-mer frequency, TF over GST control) | 1.04 fold enrichment (6-mer frequency, TF over GST control) | 1.14 fold enrichment (6-mer frequency, TF over GST control) | 1.16 fold enrichment (6-mer frequency, TF over GST control) | 1.18 fold enrichment (6-mer frequency, TF over GST control) | 1.11 fold enrichment (6-mer frequency, TF over GST control) | 1.1 fold enrichment (6-mer frequency, TF over GST control) | 1.1 fold enrichment (6-mer frequency, TF over GST control)
3 | TTATGT | 1.29 fold enrichment (6-mer frequency, TF over GST control) | 1.26 fold enrichment (6-mer frequency, TF over GST control) | 1.3 fold enrichment (6-mer frequency, TF over GST control) | 1.36 fold enrichment (6-mer frequency, TF over GST control) | 1.3 fold enrichment (6-mer frequency, TF over GST control) | 1.23 fold enrichment (6-mer frequency, TF over GST control) | 1.34 fold enrichment (6-mer frequency, TF over GST control) | 1.43 fold enrichment (6-mer frequency, TF over GST control)
4 | CATCTA | 1.19 fold enrichment (6-mer frequency, TF over GST control) | 1.16 fold enrichment (6-mer frequency, TF over GST control) | 1.13 fold enrichment (6-mer frequency, TF over GST control) | 1.07 fold enrichment (6-mer frequency, TF over GST control) | 1.21 fold enrichment (6-mer frequency, TF over GST control) | 1.17 fold enrichment (6-mer frequency, TF over GST control) | 1.05 fold enrichment (6-mer frequency, TF over GST control) | 1.15 fold enrichment (6-mer frequency, TF over GST control)
5 | CGTTCG | 1.52 fold enrichment (6-mer frequency, TF over GST control) | 1.16 fold enrichment (6-mer frequency, TF over GST control) | 1.25 fold enrichment (6-mer frequency, TF over GST control) | 1.04 fold enrichment (6-mer frequency, TF over GST control) | 1.24 fold enrichment (6-mer frequency, TF over GST control) | 1.26 fold enrichment (6-mer frequency, TF over GST control) | 1.19 fold enrichment (6-mer frequency, TF over GST control) | 1.29 fold enrichment (6-mer frequency, TF over GST control)
6 | TTTTAT | 1.17 fold enrichment (6-mer frequency, TF over GST control) | 1.39 fold enrichment (6-mer frequency, TF over GST control) | 1.23 fold enrichment (6-mer frequency, TF over GST control) | 1.22 fold enrichment (6-mer frequency, TF over GST control) | 1.34 fold enrichment (6-mer frequency, TF over GST control) | 1.3 fold enrichment (6-mer frequency, TF over GST control) | 1.45 fold enrichment (6-mer frequency, TF over GST control) | 1.36 fold enrichment (6-mer frequency, TF over GST control)
7 | CCAATA | 1.34 fold enrichment (6-mer frequency, TF over GST control) | 1.21 fold enrichment (6-mer frequency, TF over GST control) | 1.28 fold enrichment (6-mer frequency, TF over GST control) | 1.24 fold enrichment (6-mer frequency, TF over GST control) | 1.14 fold enrichment (6-mer frequency, TF over GST control) | 1.13 fold enrichment (6-mer frequency, TF over GST control) | 1.19 fold enrichment (6-mer frequency, TF over GST control) | 1.23 fold enrichment (6-mer frequency, TF over GST control)
